Data published in PubChem BioAssay (NCATS).
Several values for one entry are separate records, joined by “and”; a condition that tells them apart may be missing. Identical values can stand only once. Inconclusive results are not listed. Activity calls are given as the source filed them. Calls come from the whole dose curve; as a rule, active = well fitted inhibition curve with a large enough effect; inconclusive = small, poorly fitted or top-dose-only effect; inactive = flat fitted curve, though single readings scatter.

biological target: Ubiquitin carboxyl-terminal hydrolase 1 (Homo sapiens) (UniProt O94782); test: Inhibitors of USP1/UAF1: Pilot qHTS (AID 504865); conditions: purified USP1/UAF1, Ub-rhodamine cleavage fluorescence; series mostly up to 114 µM; activity change, negative = inhibition: at the top concentration; note: nearly all actives have a fitted effect of over 35% in size;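 for activity change, negative = inhibition: rhodamine fluorescence freed from ubiquitin-rhodamine substrate followed over time; top concentration of the series differs between compounds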
Sequence (O94782 whole entry, looked up): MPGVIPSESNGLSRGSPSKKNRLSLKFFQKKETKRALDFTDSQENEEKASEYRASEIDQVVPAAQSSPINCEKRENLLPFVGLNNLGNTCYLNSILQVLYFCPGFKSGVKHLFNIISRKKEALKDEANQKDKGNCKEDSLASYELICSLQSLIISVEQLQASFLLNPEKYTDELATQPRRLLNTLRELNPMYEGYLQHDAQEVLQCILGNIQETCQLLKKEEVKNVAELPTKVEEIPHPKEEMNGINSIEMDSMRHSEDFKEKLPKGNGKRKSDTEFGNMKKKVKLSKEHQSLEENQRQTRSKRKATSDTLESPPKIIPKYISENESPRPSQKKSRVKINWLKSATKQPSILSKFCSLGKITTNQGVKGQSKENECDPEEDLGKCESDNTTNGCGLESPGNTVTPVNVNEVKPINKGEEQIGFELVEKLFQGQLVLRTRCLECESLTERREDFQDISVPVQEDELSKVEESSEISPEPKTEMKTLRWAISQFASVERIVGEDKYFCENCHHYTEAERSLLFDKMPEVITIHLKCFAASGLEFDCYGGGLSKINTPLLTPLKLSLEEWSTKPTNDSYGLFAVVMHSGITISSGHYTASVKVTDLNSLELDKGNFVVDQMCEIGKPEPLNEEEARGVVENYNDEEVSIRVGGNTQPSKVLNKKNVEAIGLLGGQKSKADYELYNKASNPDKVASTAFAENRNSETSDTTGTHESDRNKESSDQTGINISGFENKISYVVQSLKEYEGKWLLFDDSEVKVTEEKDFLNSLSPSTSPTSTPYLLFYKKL
Method in brief: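 USP1/UAF1 complex at 1 nM preincubated 15 min at room temperature with compound, then Ub-Rho substrate added at 150 nM final. Fluorescence (480/540 nm) read kinetically in 50 mM HEPES pH 7.8, 0.5 mM EDTA, 1 mM TCEP, 0.1 mg/ml BSA, 0.01% Tween-20.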
% is set by controls: 0 for no effect and ±100 for the full control effect; potency is the fitted concentration of half-maximal effect.

Structure (SMILES) | activity change, negative = inhibition | Potency
CCCN(CCC)S(=O)(=O)c1ccc(C(=O)O)cc1 | -5.18% (inactive) | 
CNCCc1ccccn1 | 0.402% [at 54.9 µM] (inactive) | 
C[N+]12CCC(CC1)C(OC(=O)C(O)(c1ccccc1)c1ccccc1)C2 (stereo not given) | -8.1% (inactive) | 
CCN(CC)CCOc1ccc2c(c1)C(=O)c1cc(OCCN(CC)CC)ccc1-2 | -6.98% (inactive) | 
Oc1c(Cl)cc(Cl)c(Cl)c1Cc1c(O)c(Cl)cc(Cl)c1Cl |  | 79.4 µM (active) and 31.6 µM (active)
COc1cc(N)c(Cl)cc1C(=O)NC1CCN(Cc2ccccc2)CC1 |  | inactive
CCC(Cc1c(I)cc(I)c(N)c1I)C(=O)O (stereo not given) | -8.52% (inactive) | 
CCOC(=O)c1c(N)sc2c1CCN(Cc1ccccc1)C2 | -13.6% (inactive) | 
O=C1C(CCS(=O)c2ccccc2)C(=O)N(c2ccccc2)N1c1ccccc1 (stereo not given) | -3.73% [at 54.9 µM] (inactive) | 
COc1ccc(C(Cl)=C(c2ccc(OC)cc2)c2ccc(OC)cc2)cc1 | -8.04% [at 54.9 µM] (inactive) | 
NCCNC(=O)c1ccc(Cl)cn1 | 0.0366% (inactive) | 
CCOc1ccc(NC(C)=O)cc1 |  | inactive
CC(C)Nc1cccnc1N1CCN(C(=O)c2cc3cc(NS(C)(=O)=O)ccc3[nH]2)CC1 | -11% (inactive) | 
CCN(CC)CCNc1ccc(CO)c2sc3ccccc3c(=O)c12 | -4.24% [at 54.9 µM] (inactive) | 
Cc1cc(C)cc(OCC2CNC(=O)O2)c1 (stereo not given) | -0.999% (inactive) | 
CCCc1ncc(C[n+]2ccccc2C)c(N)n1 | 5.79% [at 54.9 µM] (inactive) | 
CCc1oc2ccccc2c1C(=O)c1cc(Br)c(O)c(Br)c1 |  | 31.6 µM (active)
C=C[C@@]1(C)CC(=O)[C@]2(O)[C@@]3(C)[C@@H](O)CCC(C)(C)[C@@H]3[C@H](O)[C@H](OC(C)=O)[C@@]2(C)O1 | -1.95% (inactive) | 

Structure (SMILES) | activity change, negative = inhibition | Potency
COc1cc(C(=O)NCc2ccc(OCCN(C)C)cc2)cc(OC)c1OC |  | inactive
CCN(CC)CCOC(=O)C1(c2ccccc2)CCCC1 | -5.17% (inactive) | 
CCCCC(CC)CN1CN(CC(CC)CCCC)CC(C)(N)C1 (stereo not given) | -7.74% (inactive) | 
C[N+]1(CC2COC(c3ccccc3)(C3CCCCC3)O2)CCCCC1 (stereo not given) | 0.311% (inactive) | 
CC(=O)N[C@@H](CCC(=O)O)C(=O)O | -0.22% (inactive) | 
Nc1nc(-c2ccccc2)c(Br)c(=O)[nH]1 | -4.01% (inactive) | 
COc1cc(O)c(C(=O)c2ccccc2)cc1S(=O)(=O)O | -5.86% (inactive) | 
CC(C)(C)CC(C)(C)c1ccc(O)c(-n2nc3ccccc3n2)c1 | -7.18% (inactive) | 
O=C(O)C1(C(=O)O)CCC1.[NH2-].[NH2-].[Pt+2] | -7.49% (inactive) | 
c1ccc(-c2nc[nH]c2-c2ccccc2)cc1 | -7.97% (inactive) | 
OC[C@H]1O[C@@H]2O[C@H]3[C@H](O)[C@@H](O)[C@@H](O[C@H]4[C@H](O)[C@@H](O)[C@@H](O[C@H]5[C@H](O)[C@@H](O)[C@@H](O[C@H]6[C@H](O)[C@@H](O)[C@@H](O[C@H]7[C@H](O)[C@@H](O)[C@@H](O[C@H]8[C@H](O)[C@@H](O)[C@@H](O[C@H]1[C@H](O)[C@H]2O)O[C@@H]8CO)O[C@@H]7CO)O[C@@H]6CO)O[C@@H]5CO)O[C@@H]4CO)O[C@@H]3CO | -6.03% (inactive) | 
NC(=O)c1ccccc1O | -10.3% (inactive) | 
OCCOCCN1CCN(C2=Nc3ccccc3Sc3ccccc32)CC1 |  | inactive
FC(F)(F)C(F)(F)C(F)(F)C(F)(F)C(F)(F)C(F)(F)C(F)(F)C(F)(F)Br | -1.32% (inactive) | 
NCCNc1cccc2ccccc12 | -0.0641% (inactive) | 
C[N+]1(C)CCC(=C(c2ccccc2)c2ccccc2)CC1 | -5.23% [at 54.9 µM] (inactive) | 
CCOCCn1c(N2CCCN(C)CC2)nc2ccccc21 | 2.03% (inactive) | 
